In the supplement of paper PMC11732987, “Enantioselective OTUD7B fragment discovery through chemoproteomics screening and high-throughput optimisation” (Communications Chemistry, 2025):

Legend:
Test in all cases: log2 ratio of Biotin-Ahx-Ub-VS probe labelling (fragment/DMSO); higher = less target engagement (more negative = stronger competition), active = hit call of the paper (q ≤ 0.05, log2 ratio ≤ -1)
Conditions in all cases: compound concentration: 200 uM; treatment time: 3 h
[1] = target: USP34 (UniProt Q70CQ2)
Method in brief: (§1)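 Triplicate samples of HEK293T lysate, 495 µg each, received fragment at 200 µM or vehicle for 3 h, followed by Biotin-Ahx-Ub-VS (0.5 µM final) for 1 h. After NeutrAvidin enrichment of labelled DUBs and LysC/trypsin digestion, peptides were run by diaPASEF LC-MS/MS. The values are average log2 fragment/vehicle ratios from global-median-normalised Spectronaut label-free quantities, tested by unpaired t-test on proteins having ≥2 unique peptides.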

[2] = target: T1, USP36 (UniProt Q9P275)
T1 sequence (whole entry): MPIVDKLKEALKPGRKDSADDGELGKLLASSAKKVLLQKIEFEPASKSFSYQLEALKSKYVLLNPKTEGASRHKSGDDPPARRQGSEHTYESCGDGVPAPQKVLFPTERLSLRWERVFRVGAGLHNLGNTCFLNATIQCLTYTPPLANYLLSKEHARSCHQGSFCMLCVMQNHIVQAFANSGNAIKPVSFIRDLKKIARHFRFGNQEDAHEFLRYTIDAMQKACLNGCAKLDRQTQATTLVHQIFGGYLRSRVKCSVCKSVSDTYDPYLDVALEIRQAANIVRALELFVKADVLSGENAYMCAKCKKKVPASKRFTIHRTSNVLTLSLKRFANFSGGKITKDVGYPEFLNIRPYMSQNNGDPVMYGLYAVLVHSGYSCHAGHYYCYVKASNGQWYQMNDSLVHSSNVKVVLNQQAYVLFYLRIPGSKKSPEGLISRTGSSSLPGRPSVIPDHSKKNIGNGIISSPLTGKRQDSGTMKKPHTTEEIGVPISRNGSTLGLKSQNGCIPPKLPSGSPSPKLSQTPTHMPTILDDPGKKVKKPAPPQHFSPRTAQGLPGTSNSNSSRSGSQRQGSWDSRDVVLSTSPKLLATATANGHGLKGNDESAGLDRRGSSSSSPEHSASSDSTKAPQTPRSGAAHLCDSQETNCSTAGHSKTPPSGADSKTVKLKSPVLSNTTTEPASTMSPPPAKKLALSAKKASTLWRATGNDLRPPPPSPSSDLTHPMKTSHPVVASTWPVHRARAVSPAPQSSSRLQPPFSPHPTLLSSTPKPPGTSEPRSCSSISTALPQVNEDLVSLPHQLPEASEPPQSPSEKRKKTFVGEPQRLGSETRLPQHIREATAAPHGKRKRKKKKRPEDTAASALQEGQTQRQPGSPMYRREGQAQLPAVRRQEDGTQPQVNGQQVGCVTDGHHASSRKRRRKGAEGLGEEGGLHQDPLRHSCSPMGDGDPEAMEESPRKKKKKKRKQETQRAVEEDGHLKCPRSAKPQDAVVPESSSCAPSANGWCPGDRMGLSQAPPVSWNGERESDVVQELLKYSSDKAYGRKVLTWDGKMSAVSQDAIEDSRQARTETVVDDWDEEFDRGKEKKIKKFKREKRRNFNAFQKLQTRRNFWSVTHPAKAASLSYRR
Method in brief: as §1

[3] = target: T2, USP38 (UniProt Q8NB14)
T2 sequence (whole entry): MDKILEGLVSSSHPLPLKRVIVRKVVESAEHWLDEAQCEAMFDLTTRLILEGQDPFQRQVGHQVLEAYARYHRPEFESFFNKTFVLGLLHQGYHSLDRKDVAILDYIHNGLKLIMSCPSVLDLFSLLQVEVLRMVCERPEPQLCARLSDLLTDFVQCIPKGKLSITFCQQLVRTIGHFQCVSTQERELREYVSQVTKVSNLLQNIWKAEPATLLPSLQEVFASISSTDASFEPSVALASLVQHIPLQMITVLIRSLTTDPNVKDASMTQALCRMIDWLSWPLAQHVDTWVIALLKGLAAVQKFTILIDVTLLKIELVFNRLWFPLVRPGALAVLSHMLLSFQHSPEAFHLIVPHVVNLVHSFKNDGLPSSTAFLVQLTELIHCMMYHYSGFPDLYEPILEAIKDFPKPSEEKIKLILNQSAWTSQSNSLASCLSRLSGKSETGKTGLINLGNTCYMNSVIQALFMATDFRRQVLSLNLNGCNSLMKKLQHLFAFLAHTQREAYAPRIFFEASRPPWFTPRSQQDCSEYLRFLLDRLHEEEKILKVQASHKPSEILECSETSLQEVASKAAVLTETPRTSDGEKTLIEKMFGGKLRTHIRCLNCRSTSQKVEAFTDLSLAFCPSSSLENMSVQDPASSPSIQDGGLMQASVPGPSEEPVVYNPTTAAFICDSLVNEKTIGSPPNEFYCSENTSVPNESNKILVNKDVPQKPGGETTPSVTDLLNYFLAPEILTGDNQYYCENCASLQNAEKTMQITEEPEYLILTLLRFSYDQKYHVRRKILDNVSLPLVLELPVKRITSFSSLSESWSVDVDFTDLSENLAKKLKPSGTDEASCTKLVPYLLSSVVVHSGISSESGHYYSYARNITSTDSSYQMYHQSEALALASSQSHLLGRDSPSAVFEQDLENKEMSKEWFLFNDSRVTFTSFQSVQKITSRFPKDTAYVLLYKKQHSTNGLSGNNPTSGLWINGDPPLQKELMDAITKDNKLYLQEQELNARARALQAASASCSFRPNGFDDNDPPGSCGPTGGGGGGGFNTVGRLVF
Method in brief: as §1

[4] = target: T3, USP39 (UniProt Q53GS9)
T3 sequence (whole entry): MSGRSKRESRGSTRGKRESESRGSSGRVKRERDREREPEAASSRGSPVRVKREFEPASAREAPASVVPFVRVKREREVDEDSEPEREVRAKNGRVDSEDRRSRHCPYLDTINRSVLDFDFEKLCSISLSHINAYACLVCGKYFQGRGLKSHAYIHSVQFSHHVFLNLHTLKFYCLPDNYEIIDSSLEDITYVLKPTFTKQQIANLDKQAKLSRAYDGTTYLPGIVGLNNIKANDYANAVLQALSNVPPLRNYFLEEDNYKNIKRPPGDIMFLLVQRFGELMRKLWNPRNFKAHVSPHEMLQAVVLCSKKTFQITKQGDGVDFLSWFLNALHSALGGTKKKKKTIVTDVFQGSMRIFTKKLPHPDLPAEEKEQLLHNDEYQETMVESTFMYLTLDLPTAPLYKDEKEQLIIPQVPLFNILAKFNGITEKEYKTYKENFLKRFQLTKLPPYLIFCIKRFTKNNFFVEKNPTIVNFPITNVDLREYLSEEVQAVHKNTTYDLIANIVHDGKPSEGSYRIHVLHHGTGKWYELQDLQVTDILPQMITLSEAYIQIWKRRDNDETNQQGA
Method in brief: as §1

[5] = target: T4, USP4 (UniProt Q13107)
T4 sequence (whole entry): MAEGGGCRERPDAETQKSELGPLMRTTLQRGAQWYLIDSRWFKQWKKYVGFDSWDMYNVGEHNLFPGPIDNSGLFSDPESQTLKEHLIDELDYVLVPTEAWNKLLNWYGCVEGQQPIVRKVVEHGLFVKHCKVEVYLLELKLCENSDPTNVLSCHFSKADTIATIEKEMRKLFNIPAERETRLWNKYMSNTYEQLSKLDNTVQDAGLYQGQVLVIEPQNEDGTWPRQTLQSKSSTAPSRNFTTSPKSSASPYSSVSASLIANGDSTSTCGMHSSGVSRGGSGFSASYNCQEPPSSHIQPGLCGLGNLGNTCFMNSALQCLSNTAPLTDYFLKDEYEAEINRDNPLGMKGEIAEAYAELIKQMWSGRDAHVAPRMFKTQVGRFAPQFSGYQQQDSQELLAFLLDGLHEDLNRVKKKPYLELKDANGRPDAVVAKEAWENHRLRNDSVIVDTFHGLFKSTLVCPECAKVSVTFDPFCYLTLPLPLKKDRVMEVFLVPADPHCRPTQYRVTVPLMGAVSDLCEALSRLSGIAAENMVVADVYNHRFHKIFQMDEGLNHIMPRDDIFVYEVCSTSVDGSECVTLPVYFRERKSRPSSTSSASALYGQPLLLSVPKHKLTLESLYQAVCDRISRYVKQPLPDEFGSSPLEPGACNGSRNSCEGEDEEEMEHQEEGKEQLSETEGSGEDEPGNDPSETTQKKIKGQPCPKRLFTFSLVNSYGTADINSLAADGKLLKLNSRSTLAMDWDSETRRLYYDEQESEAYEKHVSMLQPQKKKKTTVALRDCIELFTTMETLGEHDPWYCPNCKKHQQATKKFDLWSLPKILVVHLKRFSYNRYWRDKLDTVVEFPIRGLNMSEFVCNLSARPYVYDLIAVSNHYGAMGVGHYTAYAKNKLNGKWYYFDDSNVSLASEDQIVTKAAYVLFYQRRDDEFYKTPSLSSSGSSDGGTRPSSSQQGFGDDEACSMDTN
Method in brief: as §1

Measured: log2 ratio of Biotin-Ahx-Ub-VS probe labelling

USP34, sequence (Q70CQ2 whole entry, the tested form may be a part): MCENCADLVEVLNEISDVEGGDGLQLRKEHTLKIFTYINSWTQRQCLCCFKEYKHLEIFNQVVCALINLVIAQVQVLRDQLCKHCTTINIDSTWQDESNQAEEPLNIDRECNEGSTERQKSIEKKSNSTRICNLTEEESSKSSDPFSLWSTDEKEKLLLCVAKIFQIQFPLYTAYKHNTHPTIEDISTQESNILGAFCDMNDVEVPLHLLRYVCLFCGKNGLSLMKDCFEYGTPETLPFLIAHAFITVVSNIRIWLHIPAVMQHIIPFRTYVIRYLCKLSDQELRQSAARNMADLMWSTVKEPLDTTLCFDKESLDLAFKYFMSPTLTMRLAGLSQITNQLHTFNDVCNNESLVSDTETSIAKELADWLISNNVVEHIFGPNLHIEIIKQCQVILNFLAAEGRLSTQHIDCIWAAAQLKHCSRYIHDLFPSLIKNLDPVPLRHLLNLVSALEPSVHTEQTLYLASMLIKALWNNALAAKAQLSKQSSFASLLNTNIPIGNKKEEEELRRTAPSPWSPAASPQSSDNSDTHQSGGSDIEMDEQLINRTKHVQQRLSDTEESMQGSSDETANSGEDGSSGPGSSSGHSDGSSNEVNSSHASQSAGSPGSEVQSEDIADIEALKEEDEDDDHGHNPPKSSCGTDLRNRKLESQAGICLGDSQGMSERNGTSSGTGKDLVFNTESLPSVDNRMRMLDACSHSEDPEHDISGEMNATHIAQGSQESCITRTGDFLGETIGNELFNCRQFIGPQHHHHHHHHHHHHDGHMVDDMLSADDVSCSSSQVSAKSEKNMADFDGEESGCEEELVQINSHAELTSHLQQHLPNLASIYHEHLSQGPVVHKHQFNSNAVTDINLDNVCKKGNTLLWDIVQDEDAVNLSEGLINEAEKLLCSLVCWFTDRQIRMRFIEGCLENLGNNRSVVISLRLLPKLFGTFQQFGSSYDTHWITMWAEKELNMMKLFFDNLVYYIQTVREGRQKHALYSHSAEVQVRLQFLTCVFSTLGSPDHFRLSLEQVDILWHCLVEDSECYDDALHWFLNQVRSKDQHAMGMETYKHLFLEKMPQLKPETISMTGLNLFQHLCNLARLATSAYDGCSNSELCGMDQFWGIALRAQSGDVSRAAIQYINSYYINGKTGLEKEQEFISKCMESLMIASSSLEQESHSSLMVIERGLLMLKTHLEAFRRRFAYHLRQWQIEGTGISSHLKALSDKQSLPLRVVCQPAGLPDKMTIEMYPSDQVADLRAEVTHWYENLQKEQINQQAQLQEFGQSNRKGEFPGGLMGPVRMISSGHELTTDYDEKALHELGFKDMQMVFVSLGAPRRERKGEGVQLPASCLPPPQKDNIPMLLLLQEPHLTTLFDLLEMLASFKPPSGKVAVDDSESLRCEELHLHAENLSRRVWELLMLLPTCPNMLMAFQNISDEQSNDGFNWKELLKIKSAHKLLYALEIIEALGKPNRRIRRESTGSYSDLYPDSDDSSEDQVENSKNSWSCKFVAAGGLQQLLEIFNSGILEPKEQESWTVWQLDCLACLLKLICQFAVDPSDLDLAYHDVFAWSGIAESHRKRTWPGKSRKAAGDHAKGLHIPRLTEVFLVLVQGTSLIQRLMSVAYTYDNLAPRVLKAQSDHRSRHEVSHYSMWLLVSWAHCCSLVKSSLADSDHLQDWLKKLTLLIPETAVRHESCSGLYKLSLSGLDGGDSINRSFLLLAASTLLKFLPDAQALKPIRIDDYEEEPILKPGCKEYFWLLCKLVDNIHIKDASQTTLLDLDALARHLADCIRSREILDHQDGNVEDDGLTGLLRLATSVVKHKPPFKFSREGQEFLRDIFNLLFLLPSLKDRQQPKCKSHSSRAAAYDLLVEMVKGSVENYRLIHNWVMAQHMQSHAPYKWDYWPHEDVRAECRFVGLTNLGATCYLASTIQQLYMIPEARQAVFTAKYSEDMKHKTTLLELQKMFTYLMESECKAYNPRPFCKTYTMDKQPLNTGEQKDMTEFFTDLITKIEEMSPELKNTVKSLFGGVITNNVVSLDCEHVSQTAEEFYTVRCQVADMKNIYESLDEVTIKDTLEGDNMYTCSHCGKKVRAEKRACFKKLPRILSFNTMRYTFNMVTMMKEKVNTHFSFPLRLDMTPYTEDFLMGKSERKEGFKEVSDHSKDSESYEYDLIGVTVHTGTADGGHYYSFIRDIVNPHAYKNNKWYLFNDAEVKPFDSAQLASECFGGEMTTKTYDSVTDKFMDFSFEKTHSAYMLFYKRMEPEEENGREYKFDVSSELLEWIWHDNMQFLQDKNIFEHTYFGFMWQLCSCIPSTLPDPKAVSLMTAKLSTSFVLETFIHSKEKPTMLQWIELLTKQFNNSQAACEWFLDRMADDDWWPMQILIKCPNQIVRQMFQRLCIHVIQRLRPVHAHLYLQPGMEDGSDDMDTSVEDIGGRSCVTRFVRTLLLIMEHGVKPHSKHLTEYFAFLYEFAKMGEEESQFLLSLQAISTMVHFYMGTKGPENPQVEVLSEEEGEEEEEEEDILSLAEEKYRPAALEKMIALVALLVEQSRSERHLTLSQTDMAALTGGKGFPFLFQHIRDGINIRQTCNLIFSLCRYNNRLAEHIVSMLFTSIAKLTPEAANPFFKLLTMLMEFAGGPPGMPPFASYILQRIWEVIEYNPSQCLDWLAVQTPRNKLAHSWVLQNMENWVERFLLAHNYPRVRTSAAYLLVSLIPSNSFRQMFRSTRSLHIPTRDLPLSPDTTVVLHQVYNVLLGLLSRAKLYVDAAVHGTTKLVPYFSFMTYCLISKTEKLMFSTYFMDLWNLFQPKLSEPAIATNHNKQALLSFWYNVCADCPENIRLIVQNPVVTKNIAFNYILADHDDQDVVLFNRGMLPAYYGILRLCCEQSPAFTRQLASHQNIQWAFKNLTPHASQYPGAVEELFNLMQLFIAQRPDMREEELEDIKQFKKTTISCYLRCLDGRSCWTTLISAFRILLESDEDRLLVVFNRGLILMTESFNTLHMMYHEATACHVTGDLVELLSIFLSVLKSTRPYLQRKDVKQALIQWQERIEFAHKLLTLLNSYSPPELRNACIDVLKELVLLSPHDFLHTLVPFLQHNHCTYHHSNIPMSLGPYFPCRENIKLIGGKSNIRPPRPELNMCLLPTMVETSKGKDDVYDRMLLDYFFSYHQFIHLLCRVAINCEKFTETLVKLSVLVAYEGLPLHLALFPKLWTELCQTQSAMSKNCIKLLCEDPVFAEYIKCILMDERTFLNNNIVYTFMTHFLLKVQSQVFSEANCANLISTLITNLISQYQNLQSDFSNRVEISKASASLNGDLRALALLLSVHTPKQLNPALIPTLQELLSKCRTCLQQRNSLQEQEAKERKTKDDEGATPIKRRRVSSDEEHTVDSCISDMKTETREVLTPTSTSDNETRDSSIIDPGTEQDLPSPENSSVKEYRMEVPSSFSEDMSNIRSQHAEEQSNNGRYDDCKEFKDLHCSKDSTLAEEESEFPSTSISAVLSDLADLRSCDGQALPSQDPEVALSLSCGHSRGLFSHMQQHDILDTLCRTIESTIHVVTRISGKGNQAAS

O=C(CCl)Nc1nnc(CC(F)(F)F)o1
inactive: [1] 0.146 | [2] -0.182 | [3] -0.0633 | [4] 0.00671 | [5] -0.0637
